Measurements reported in PubChem BioAssay.
Calls of active or inactive are those of the source. Unless noted, no rule for the calls is given here.

Legend:
[1] = test system: Hepatitis C virus NS3 helicase; assay: blockers of NS3h binding to ssDNA – biochemical, fluorescence polarization, LOPAC1280 library, primary screen (AID 687035; in the data active = inhibition above about 37%); details: Purified HCV NS3 helicase, Cy5-dT15 ssDNA binding fluorescence polarization; stronger effect = higher value; concentration not given here
[2] = compounds altering Cy5-DNA-NS3h complex signal – biochemical, LOPAC1280, artefact control for HCV NS3 helicase inhibitor project (AID 687037); details: Cy5-DNA-NS3h complex fluorescence interference counterscreen
[3] = test system: Aerobactin synthetase IucA (Klebsiella pneumoniae); assay: inhibition of K. pneumoniae IucA enzyme – biochemical, Tocris library, absorbance (AID 1345561); details: purified IucA enzyme assay, absorbance (OD) read-out; stronger effect = lower value;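 tested at 8 µM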;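 also: 100% = enzyme without compound and 0% = no enzyme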
[4] = viability loss with induced miR-34 in A549 – imaging, A549 dox-inducible miR-34, nuclei and caspase counts, primary screen (AID 1347080;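 active = compounds whose cell count with miR-34 switched on is under 0.7 times the count with it off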); details: A549 miR-34 inducible, Hoechst nuclei count, 48 h
[5] = galactose survival enhancers in mitochondrial complex I cybrids – cell-based, galactose medium, ATP luminescence, primary screen (AID 1645843;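 active = z-score of at least 1.8 in each of two replicates, scored against plate mean and spread of sample wells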;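 also: positive z means more ATP and so rescue of galactose-driven cybrid death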); details: complex I mutant cybrid cells, 72 h, stronger effect = higher value
[6] = P. berghei load reduction in hepatocytes – cell-based, HepG2, luciferase luminescence, HepG2 viability, primary screen (AID 624349; in the data active = parasite load remaining mostly below about 12%, no sharp cut-off; inactive = mostly above about 10%;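 also: 100% = mean of DMSO negative control wells on the same plate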); details: P. berghei liver stage in HepG2, luciferase luminescence, concentration not given here; parasite load remaining: stronger effect = lower value; viability: measured here: HepG2 viability without parasites
[7] = signal quenchers or enhancers, Cy5 substrate/SSB – biochemical, NIH Clinical Collection, E. coli SSB, artefact control for HCV NS3 helicase inhibitor project (AID 743268); details: Cy5-oligo bound E. coli SSB, fluorescence interference
[8] = test system: Hepatitis C virus NS3 helicase; assay: blockers of NS3h binding to DNA – biochemical, fluorescence polarization, NIH Clinical Collection, primary screen (AID 743270); details: NS3 helicase binding to Cy5-dT15 DNA, stronger effect = higher value, concentration not given here
[9] = target: Single-stranded DNA-binding protein (Escherichia coli (strain K12)) (UniProt P0AGE0); assay: SSB-ssDNA binding inhibitors – biochemical, fluorescence polarization, NIH Clinical Collection, counter-screen for HCV NS3 helicase inhibitor project (AID 743271; in the data active = inhibition above about 28%); details: E. coli SSB-DNA binding, stronger effect = higher value, concentration not given here
[10] = compounds distorting NS3 helicase fluorescence signal – biochemical, NIH Clinical Collection, artefact control for HCV NS3 helicase inhibitor project (AID 743272); details: fluorescence interference counterscreen, HCV NS3 helicase assay; stronger effect = lower value;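 also: HCV NS3 helicase with a Cy5 labelled single stranded DNA probe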
[11] = compounds altering circadian rhythm period length – cell-based, LOPAC library, luminescence reporter (AID 2774); details: circadian reporter cells, at 7 µM, actives lie on both sides;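 also: values are relative to mean of DMSO wells on each plate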
[12] = test system: Aerobactin synthetase IucA (Klebsiella pneumoniae hvKP1); assay: IucA enzyme inhibition, primary screen, biochemical, Spectrum library (AID 1346200); details: malachite green pyrophosphate, A620, at 8 µM, stronger effect = lower value;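 also: 100% = wells without compound and 0% = wells lacking enzyme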
[13] = stronger effect = lower value, cell number ratio, induced over uninduced
[14] = measured here: relative caspase fold change +Dox/-Dox
[15] = measured here: total cells with miR-34 induction, stronger effect = lower value
[16] = measured here: total cells without miR-34 induction

In the case of `COc1ccc2c(c1)c(CCN1CCOCC1)c(C)n2C(=O)c1cccc(Cl)c1Cl`, the inhibition [1] is reported as -1% (inactive), the fluorescence ratio (interference) [2] is reported as 1.1 (inactive) and the remaining activity [3] is reported as 101% (inactive). The fold change [4, 13] was 0.915 (inactive), the fold change [4, 14] was 1.25 and the cell count [4, 15] was 6500. The cell count [4, 16] was 7100 and the z-score [5] was -0.005 (inactive).

In the case of `CC(C)CC(N)C1(c2ccc(Cl)cc2)CCC1` (centres undefined), the remaining activity [3] is reported as 120% (inactive), the fold change ([4]; stronger effect = lower value) is reported as 1.01 (inactive) and the fold change [4, 14] is reported as 1.15. The cell count [4, 15] was 7820, the cell count [4, 16] was 7770 and the z-score [5] was -0.615 (inactive).

With `Cc1[nH]c2ccc(Cl)cc2c1C1=CCNCC1` the remaining activity [3] was 103% (inactive), the fold change [4, 13] was 0.919 (inactive) and the fold change [4, 14] was 1.4. For the same molecule, the cell count [4, 15] was 7850, the cell count [4, 16] was 8550 and the z-score [5] was -0.42 (inactive).

With `O=C1NC(=O)c2c1c1c3ccccc3n3c1c1c2c2ccccc2n1C1CCC3O1` the parasite load remaining [6] was 66.3% (inactive), the viability [6] was 60.2% and the remaining activity [3] was 103% (inactive). The fold change [4, 13] was 1.12 (inactive), the fold change [4, 14] was 1.11 and the cell count [4, 15] was 5410. For the same molecule, the cell count [4, 16] was 4820 and the z-score [5] was -0.395 (inactive).

With `CC(C)(Cc1c[nH]c2ccc(Cl)cc12)NCCOc1ccccc1OCC1CC1` the remaining activity [3] was 119% (inactive), the fold change [4, 13] was 0.921 (inactive) and the fold change [4, 14] was 1.09. For the same molecule, the cell count [4, 15] was 226, the cell count [4, 16] was 246 and the z-score [5] was -1.23 (inactive).

With `Cc1ccc2c(c1)C1(CCN(CCc3nc(-c4ccccc4)oc3C)CC1)OC(=O)N2` the remaining activity [3] was 95% (inactive), the fold change [4, 13] was 0.966 (inactive) and the fold change [4, 14] was 1.87. For the same molecule, the cell count [4, 15] was 5420, the cell count [4, 16] was 5610 and the z-score [5] was -0.635 (inactive).

For `Oc1ccc2c3c1O[C@H]1c4[nH]c5ccccc5c4C[C@@]4(O)C(C2)N(CC2CC2)CC[C@]314`, the parasite load remaining [6] was 46.5% (inactive), the viability [6] was 62.3% and the fluorescence ratio [7] was 0.91 (inactive). The inhibition [8] was -1.19% (inactive), the inhibition [9] was -0.1% (inactive) and the fluorescence ratio [10] was 0.89 (inactive). The remaining activity [3] was 101% (inactive), the fold change ([4]; stronger effect = lower value) was 1.03 (inactive) and the fold change [4, 14] was 0.989. For the same molecule, the cell count [4, 15] was 8920, the cell count [4, 16] was 8700 and the z-score [5] was 0.53 (inactive).

With `CCCN(CCC)[C@@H]1CCc2c(OC)cccc2[C@@H]1C` the remaining activity [3] was 103% (inactive), the fold change [4, 13] was 0.92 (inactive) and the fold change [4, 14] was 0.674. For the same molecule, the cell count [4, 15] was 8420, the cell count [4, 16] was 9160 and the z-score [5] was 0.925 (inactive).

For `CCC[C@@H]1CC2=CC(=O)CC[C@]2(C)[C@H]2CC[C@@]3(C)[C@@H](CC[C@@]3(O)CCC(=O)O)[C@H]12`, the remaining activity [3] was 116% (inactive), the fold change [4, 13] was 0.926 (inactive) and the fold change [4, 14] was 0.977. The cell count [4, 15] was 7340, the cell count [4, 16] was 7920 and the z-score [5] was 0.06 (inactive).

With `COC1(C[S@@](=O)c2ccccc2)CCN(CCc2c[nH]c3ccc(F)cc23)CC1` the remaining activity [3] was 113% (inactive), the fold change [4, 13] was 0.956 (inactive) and the fold change [4, 14] was 1.03. The cell count [4, 15] was 8390, the cell count [4, 16] was 8770 and the z-score [5] was -0.4 (inactive).

For `CN1CCN(c2ccc3ccccc3n2)CC1`, the period change [11] was -0.045 h (inactive), the remaining activity [3] was 109% (inactive) and the fold change [4, 13] was 0.923 (inactive). The fold change [4, 14] was 0.813, the cell count [4, 15] was 8930 and the cell count [4, 16] was 9670. The z-score [5] was -0.58 (inactive).

With `NC=Nc1ccc2[nH]c3c(c2c1)C[C@@]1(O)C2Cc4ccc(O)c5c4[C@@]1(CCN2CC1CC1)[C@H]3O5` the remaining activity [3] was 121% (inactive), the fold change ([4]; stronger effect = lower value) was 0.975 (inactive) and the fold change [4, 14] was 1.22. For the same molecule, the cell count [4, 15] was 9860, the cell count [4, 16] was 10100 and the z-score [5] was -0.38 (inactive).

For `C[C@H](NC[C@H](O)CP(=O)(O)CC1CCCCC1)c1ccc(Cl)c(Cl)c1`, the remaining activity [3] was 121% (inactive), the fold change [4, 13] was 0.971 (inactive) and the fold change [4, 14] was 0.73. The cell count [4, 15] was 10100, the cell count [4, 16] was 10400 and the z-score [5] was 0.2 (inactive).

With `O=C1NC(=O)c2c1c1c3ccccc3[nH]c1c1[nH]c3ccccc3c21` the parasite load remaining [6] was 79.1% (inactive), the viability [6] was 159% and the remaining activity [3] was 93.4% (inactive). For the same molecule, the fold change ([4]; stronger effect = lower value) was 0.78 (inactive), the fold change [4, 14] was 1.58 and the cell count [4, 15] was 3660. The cell count [4, 16] was 4680 and the z-score [5] was -0.6 (inactive).

In the case of `CC(=O)N1CC[N+](C)(C)CC1`, the remaining activity [3] is reported as 90.4% (inactive), the fold change [4, 13] is reported as 0.94 (inactive) and the fold change [4, 14] is reported as 0.788. The cell count [4, 15] was 9100, the cell count [4, 16] was 9680 and the z-score [5] was 0.25 (inactive).

For `COc1cc2c(cc1O)C(CCc1ccc(Cl)cc1)N(C)CC2` (centres undefined), the remaining activity [3] was 109% (inactive), the fold change [4, 13] was 0.951 (inactive) and the fold change [4, 14] was 1.1. For the same molecule, the cell count [4, 15] was 7110, the cell count [4, 16] was 7480 and the z-score [5] was -0.615 (inactive).

With `C=C(C)CN1CC[C@]23c4c5ccc(O)c4O[C@H]2c2[nH]c4ccccc4c2C[C@@]3(O)C1C5` the parasite load remaining [6] was 2.83% (inactive), the viability [6] was 29.3% and the fluorescence ratio [7] was 0.95 (inactive). The inhibition [8] was -1.97% (inactive), the inhibition [9] was 1.97% (inactive) and the fluorescence ratio [10] was 0.93 (inactive). For the same molecule, the remaining activity [3] was 92% (inactive), the fold change ([4]; stronger effect = lower value) was 0.859 (inactive) and the fold change [4, 14] was 0.814. For the same molecule, the cell count [4, 15] was 5020, the cell count [4, 16] was 5850 and the z-score [5] was -0.785 (inactive).

With `CCCN(C/C=C/I)C1CCc2ccc(O)cc2C1` (centres undefined) the remaining activity [3] was 102% (inactive), the fold change [4, 13] was 0.904 (inactive) and the fold change [4, 14] was 0.638. The cell count [4, 15] was 8360, the cell count [4, 16] was 9250 and the z-score [5] was -0.23 (inactive).

For `COc1ccc(C2C(=O)c3ccccc3C2=O)cc1`, the activity remaining [12] was 119% (inactive).

With `CC[C@]12C=CCN3CC[C@@]4(c5ccc(OC)cc5N(C)C4[C@@](O)(C(=O)OC)[C@@H]1OC(C)=O)[C@@H]32` (some centres undefined) the activity remaining [12] was 112% (inactive).
